Bioassay records as filed in PubChem BioAssay.
In the library only some 3.1% were active in any assay of this set; here they are far more common.
IL-2 act: activators of IL-2; 360,000 compounds, 0.065% hits; IL-2 activation reporter assay, cell-based qHTS; stimulated with anti-CD3/CD4/CD28 beads; in transgenic mouse T cells; activation, % (series mostly up to about 46 µM); in the data active = activation above about 50%; inconclusive = mostly about 30% to 49%; note: 0% is about no effect
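Readout is EGFP and DsRed signal by fluorescent plate cytometry after 18 h at 37 degrees C. Transgenic mouse T cells (750/well) received compound for 60 min before bead stimulation (anti-CD3, anti-CD4, anti-CD28); memory T cells served as non-tolerant control.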
BRCA1 expr up: BRCA1 expression activation; MCF7-BRCA1-FFLuc reporter, luminescence, 48 h; response scale: scaled: vehicle 0%, 10 µM genistein 100%; Potency, µM (doses to about 46.1 µM), inactives show top-dose activation, usual class: activators; 380,000 compounds, 1.1% hits; note: potency is the fitted concentration of half-maximal effect; nearly all actives have a fitted effect of over 80% in size
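Compounds are tested at multiple concentrations on MCF7 BRCA1-luciferase reporter cells seeded at 2000 per well; after 48 h, a single luminescence end-point is taken and curves fitted to the normalized data.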
Nrf2 ARE act: Nrf2 pathway activation; AREc32 ARE-luciferase reporter (MCF7-derived line), luminescence, 24 h; Potency, µM (doses to about 46.1 µM), without a hit: at the top dose activation, actives largely listed as activators; 410,000 compounds, 0.31% hits; AID 624171; note: potency is the fitted concentration of half-maximal effect; % of control where 0% means no effect; nearly all actives have a fitted effect of over 65% in size
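AREc32 cells carrying an ARE-driven firefly luciferase reporter were seeded at 1000 cells/well in OPTI-MEM with 5% FBS, then exposed to compound for 24 hr at 37 deg C. Luminescence was read with Steady-Glo after 30 min at RT.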
ELG1 repair inh: inhibitors of ELG1-dependent DNA repair in HEK293T cells | HEK293T ELG1-luciferase reporter, luminescence, 16 h; DNA damage induced by 5-fluorouridine | Potency, µM (doses to about 46.1 µM), without a hit: at the highest dose activity change, negative = inhibition, actives largely listed as inhibitors | 330,000 compounds, 2.3% hits | AID 504467; note: potency is the fitted concentration of half-maximal effect; % is set by controls: 0 for no effect and ±100 for the full control effect; nearly all actives have a fitted effect of over 55% in size
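In this reporter screen, reduction of luminescence relative to DMSO vehicle indicated activity. Compounds and 5-fluorouridine were added together to 2,000 cells per well, incubated for 16 hr at 37 °C, then developed with ONE-Glo.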
Numbers without * were called inactive; ? = inconclusive; · = no result given. Unless noted, calls come from the whole dose curve; as a rule, active = well fitted curve in the direction sought with a large enough effect; inconclusive = small, poorly fitted or top-dose-only effect, or another doubt; inactive = no such curve, though single readings can be large; an effect the other way counts as inactive or inconclusive.

SMILES	IL-2 act	BRCA1 expr up	Nrf2 ARE act	ELG1 repair inh
CCOC(=O)c1csc(NC(=O)c2ccccc2)n1	-0.6	3.98µM*	1.9%	?
CCS(=O)(=O)c1nnnn1-c1ccccc1S(C)(=O)=O	-2.1	-40.6%	?	14.6µM*
COc1ccccc1/C=C\C(=O)NCC(=O)N/N=C/c1ccc(O)cc1O	0.0	-83.0%	-0.5%	23.1µM*
Clc1ncccc1-c1nnn(-c2ccccc2Br)n1	-4.8	?	23.2%	?
Cc1ccccc1Nc1nc(N)nc(COC(=O)c2ccco2)n1	0.8	3.98µM*	4.1%	?
CN1/C(=C/C=C(C#N)C#N)C(C)(C)c2ccccc21	115.0*	2.1%	-0.1%	15.4%
Cn1c(Sc2ccc(Cl)cc2)c(C=O)c2ccccc21	0.7	-59.5%	10.4%	7.31µM*
O=c1oc2c(CN3CCOCC3)c(O)ccc2c2ccccc12	0.4	14.1µM*	4.6%	?
COc1cc(OC)cc(-c2nc3nc(C)c(CCC(=O)Nc4ccc(C)c(C)c4)c(C)n3n2)c1	·	1.1%	0.4%	·
Cc1ccc(C)c(OCc2cc(C(=O)N3CCN(C(=O)c4ccco4)CC3)no2)c1	0.5	?	6.2%	?
CC1(C)CC(=O)C=C(c2ccc(-c3ccccc3)cc2)C1=O	-1.4	12.6µM*	7.9%	·
CC(C)OC(=O)c1cccc2c1C(=O)c1ccccc1-2	-1.7	41.8%	11.2µM*	?
O=C(Nc1ccccc1C(F)(F)F)N1CCN(c2ccc3nnc(-c4ccc(F)cc4)n3n2)CC1	-1.8	-0.1%	-0.2%	11.6µM*
CCCNC(=O)Cn1cnc2sc(C(=O)N3CCN(Cc4ccc5c(c4)OCO5)CC3)c(C)c2c1=O	-1.7	-14.1%	0.0%	?
Cc1ccc(S(=O)(=O)N2CCN(S(=O)(=O)N3CCCCC3)CC2)c(C)c1	1.9	-47.2%	-0.1%	16.4µM*
Cc1cccn2c(=O)c(C(=O)NCCc3ccccc3)cnc12	·	·	-2.8%	·
Cc1ccc(C)c(N2CCN(CCCNC(=O)c3ccc4nc(N5CCCCC5)sc4c3)CC2)c1	·	?	4.1%	·
COc1cccc(/C=C2\SC(=O)N(CC(=O)NC3C=CS(=O)(=O)C3)C2=O)c1 (centres undefined)	0.6	-82.7%	15.8µM*	?
O=C(CC1(O)C(=O)Nc2cc(Cl)cc(Cl)c21)c1ccccc1O (centres undefined)	0.7	-73.5%	15.8µM*	1.4%
Cc1cc(NC(=O)NC(=O)c2ccccc2)no1	-0.3	5.01µM*	0.1%	?
Cc1cccc(Cn2c(=O)c3c(nc4n3CCN4Cc3ccco3)n(C)c2=O)c1	-4.2	-19.6%	20.1%	20.6µM*
O/N=C/c1ccccc1OCc1ccccc1F	0.2	49.4%	4.8%	24.5%
Cn1nc(C(C)(C)C)cc1C(=O)N1CCCCC1c1cc(C(=O)NCc2cccnc2)no1 (centres undefined)	-0.3	-3.4%	-0.9%	·
Cc1ccc(C)c(NS(=O)(=O)c2cc(C(=O)NCCSC3CCCCC3)ccc2C)c1	-2.7	-69.3%	0.7%	20.6µM*
CCOc1ccccc1CNc1ncnc2c1nc1n2CCCC1	·	·	-0.8%	·
SMILES	IL-2 act	BRCA1 expr up	Nrf2 ARE act	ELG1 repair inh
Cc1cc(C)n2nc(-c3ccc(Cl)cc3)cc2n1	1.1	12.5%	14.1µM*	?
Cc1ccc(NC(=O)Nc2ccc3c(c2)OCO3)nc1	2.3	?	5.0%	?
Cc1c(C(=O)N2C[C@@H](C)O[C@@H](C)C2)oc2c(F)cccc12	1.9	11.2µM*	7.5%	?
Cc1cc(C)c(NC(=O)c2sc3nc(C)cc(C)c3c2N)c(C)c1	·	-37.6%	-0.5%	·
C/C(=C\C(=O)c1ccc(Cl)cc1)Nc1ccc(N2CCOCC2)cc1	1.5	22.2%	0.1%	-4.4%
S=C(NCCc1ccccc1)Nc1ccccn1	-0.2	10µM*	3.2%	?
O=C(Nc1ccncc1)c1cnn2c1NC(=C1CC1)C=C2C(F)F	·	12.9%	·	·
COc1cc(C(C(=O)NC2CCCCC2)N(C(=O)Cc2c[nH]c3ccccc23)c2ccccc2C)cc(OC)c1OC (centres undefined)	-2.2	-46.6%	2.1%	-0.1%
COc1ccc(-c2cc3c(=O)n(CC(=O)Nc4cc(C)ccc4C)ccn3n2)cc1	·	·	-1.3%	·
O=C(N/N=C/C(Cl)=C\c1ccccc1)c1cnccn1	-2.3	44.2%	15.8µM*	?
CCOC(=O)c1nc(NCc2ccc(Cl)cc2)c2c(C)noc2n1	·	·	-1.1%	·
